Screening data: PubChem, National Center for Advancing Translational Sciences (NCATS)
DT40 TDP1 CPT = growth inhibition of DT40 Tdp1-/-;hTDP1 cells with camptothecin (screen for TDP1 inhibitors); chicken DT40 Tdp1-/-;hTDP1 cells + 20 nM CPT, ATP luminescence, 48 h; Potency, µM (highest dose often 46.2 µM), without a hit: at the top dose activity change, negative = growth inhibition, usual class: inhibitors; 420,000 compounds, 12% hits; AID 686979; note: potency is the fitted concentration of half-maximal effect; nearly all actives have a fitted effect of over 55% in size
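Chicken DT40 Tdp1-/- cells complemented with human TDP1, 400 cells/well, exposed to compounds plus 20 nM camptothecin for at least 48 h at 37 C; viability read as ATP content by CellTiter-Glo luminescence.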
HT1080 IDH1KD tx = toxicity to HT-1080 IDH1 knockdown cells (counter line); HT-1080 IDH1 knockdown viability, ATP luminescence, 48 h; Potency, µM (titrated, usually from 46.1 µM), for inactives: top-dose activity, negative = toxicity, usual class: cytotoxic; 360,000 compounds, 2% hits; AID 686971;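 note: potency is the fitted concentration of half-maximal effect; 0% = DMSO wells and -100% = cell-free medium wells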
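HT-1080-IDH1KD cells (IDH1 knocked down), 750/well in RPMI with 5% FBS, treated with compound 48 h at 37 degrees C. Viability by CellTiter-Glo luminescence, normalised to DMSO and no-cell wells; concentration-response curves classed.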
HT1080-NT tox = kills 2HG-producing HT-1080-NT fibrosarcoma cells; HT-1080-NT fibrosarcoma viability, CellTiter-Glo ATP luminescence, 48 h; Potency, µM (series often up to 46.1 µM), inactives show top-dose activity, negative = less viability, hits mostly cytotoxic; 360,000 compounds, 1.6% hits; AID 686970;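 note: NT is the 2HG producing partner of a matched IDH1 knockdown line; potency is the fitted concentration of half-maximal effect; 0% = DMSO-treated cells and -100% = media-only wells without cells; nearly all actives have a fitted effect of over 55% in size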
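Toxicity toward the 2HG-producing NT line was scored as %Activity, normalised to DMSO and no-cell wells, from CellTiter-Glo luminescence after 48 hours' treatment.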
IL1B secr inh = inflammasome signaling inhibition, IL-1 beta readout | THP-1 LPS/ATP IL-1B secretion, AlphaLISA, 16 h; stronger effect = lower value | activity change, % at 57.5 µM | 360,000 compounds, 4.7% hits; in the data active = activity change below about -50%; inconclusive = mostly about -30% to -49%
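THP-1 cells pretreated 1 hr with compounds (up to 57.5 uM final), then stimulated with LPS (250 ng/mL final) plus ATP (1.25 mM final); secreted IL-1B measured by AlphaLISA after 16 hr, decreased signal indicating inhibition.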
DT40 TDP1 no CPT = qHTS for Inhibitors of human tyrosyl-DNA phosphodiesterase 1 (TDP1): qHTS in cells in absence of CPT | DT40 Tdp1-/- hTDP1 cells, no CPT, ATP luminescence, 48 h | Potency, µM (doses to about 46.2 µM), without a hit: top-dose activity change, negative = growth inhibition, hits mostly inhibitors | AID 686978, 2013 | 420,000 compounds, 15% hits; note: potency is the fitted concentration of half-maximal effect; nearly all actives have a fitted effect of over 55% in size
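Compound effects on proliferation are scored in DT40 Tdp1-/-;hTDP1 cells in the absence of CPT. ATP levels (CellTiter-Glo luminescence) are recorded after a ≥48 hr, 37 °C incubation.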
* hit, by the source's call; ? = inconclusive; . = no result shown; [ ] = dose if it differs, or a comment. Only some compounds are listed: those with a hit (about 19% of all), similar ones and a draw of the others. Unless noted, calls come from the whole dose curve; as a rule, active = well fitted curve in the direction sought with a large enough effect; inconclusive = small, poorly fitted or top-dose-only effect, or another doubt; inactive = no such curve, though single readings can be large; an effect the other way counts as inactive or inconclusive. Unless noted, % is set by controls: 0 for no effect and ±100 for the full control effect.

SMILES	DT40 TDP1 CPT	HT1080 IDH1KD tx	HT1080-NT tox	IL1B secr inh	DT40 TDP1 no CPT
COc1cccc(OC)c1C(=O)NC(=S)Nc1ccc2oc(-c3ccncc3)nc2c1	26µM*	2%	19%	21	23µM*
Cc1ccc(Sc2ccc(CN3CCCCC3)cc2[N+](=O)[O-])cc1	18µM*	-4%	-3%	0	?
CN(CC(=O)Nc1ccc(Cl)c(Cl)c1)Cc1nnc(-c2ccc(F)cc2)o1	?	-18%	-15%	-58*	?
CCOC(=O)c1c(NC(=S)NC(=O)c2ccc(Cn3cc(Cl)cn3)o2)sc2c1CCC(C)C2 (stereo unspecified)	13µM*	-4%	2%	6	8.2µM*
CCOC(=O)c1nc(Nc2ccc(C(=O)O)cc2)c2ccccc2n1	-2%	8%	8%	41	-23%
O=C(Cc1ccccc1)N[C@@H](Cc1ccccc1)c1nc2ccccc2[nH]1	?	-1%	2%	-8	23µM*
Cc1ccc(S(=O)(=O)N2CCN(c3ccnc4cc(Cl)ccc34)CC2)cc1C	?	-16%	-14%	?	?
CSc1ccccc1-c1nnc(NC(=O)Cc2ccccc2)o1	?	-23%	-27%	-19	-30%
Cc1cc(C)c(NC(=O)c2oc3c(c2C)-c2[nH]ncc2CC3)c(C)c1	16µM*	.	.	.	21µM*
COC(=O)c1ccc(NC(=O)C2CCCN2C(=O)OCc2ccccc2)cc1 (stereo unspecified)	-19%	-10%	-8%	7	-8%
Cc1ccc(-c2c[n+](CC(=O)Nc3nc(-c4ccc(F)cc4)cs3)c3n2CCC3)cc1	12µM*	23µM*	21µM*	-100*	10µM*
O=S(=O)(c1ccc(-c2cc(C(F)(F)F)on2)s1)N1CCN(c2cccc(Cl)c2)CC1	-4%	.	.	.	-4%
S=C(NC1CCCCC1)NC1CC2CCC(C1)N2Cc1ccccc1 (stereo unspecified)	?	-9%	1%	-3	18µM*
CC(C)(C)c1ccc(OCCN2CCCC2)cc1	-12%	9%	11%	14	3%
CN(C)CC1CC/C(=C\c2ccc(O)cc2)C1=O (stereo unspecified)	0.58µM*	5.2µM*	?	-113*	1.3µM*
O=c1oc2ccccc2c(Nc2ccc(O)cc2)c1[N+](=O)[O-]	?	-17%	-17%	-20	-15%
COc1ccc(CCNC(=O)c2ccc3c(c2)CCN3S(=O)(=O)c2ccc(C)cc2)cc1	?	.	.	.	10µM*
CCOC(=O)C1(S(=O)(=O)c2ccc(Cl)cc2)CCN(Cc2ccc(Cl)cc2)CC1	16µM*	-29%	-28%	-29	18µM*
Cc1cc(C)cc(N(C(=O)Cc2cccs2)C(C(=O)NC2CCCCC2)c2ccccn2)c1 (stereo unspecified)	?	-16%	-8%	-18	?
CC[C@]12c3[nH]c4ccc(Cl)cc4c3CCN1C(=O)[C@@H](CC(=O)NCCCn1ccnc1)C[C@@H]2C(=O)N1CCN(C(=O)c2ccco2)CC1	9%	5%	0%	12	11%
CC1CCCCC1N1CN=C(Nc2nc3ccccc3s2)NC1 (stereo unspecified)	21µM*	-14%	-5%	29	?
COc1ccc(CCn2c(C)nc3ccccc3c2=O)cc1OC	?	8%	18%	-2	21µM*
CCOC(=O)CN1CC23C=CC(O2)C(C(=O)Nc2ccc(C(C)=O)cc2)C3C1=O (stereo unspecified)	-4%	-2%	27%	2	-12%
CC(=O)c1cn(Cc2ccccc2)c(=O)n(Cc2ccc(F)cc2)c1=O	1%	13%	4%	11	-14%
COc1cc(C)ccc1OCc1cc(C(=O)NCCN2CCOCC2)no1	5%	-2%	13%	-7	-2%
SMILES	DT40 TDP1 CPT	HT1080 IDH1KD tx	HT1080-NT tox	IL1B secr inh	DT40 TDP1 no CPT
C#CCn1c(=NC(=O)c2ccc(Br)s2)sc2cccc(OC)c21	?	-22%	?	28	21µM*
Cc1cccc(NC(=O)CCCCCN2C(=O)[C@@H]3Cc4ccccc4CN3C2=O)c1	-28%	3%	8%	6	?
CC1=N/C(=C\c2ccc([N+](=O)[O-])cc2)C(=O)N1c1ccc(F)cc1F	?	-8%	?	7	18µM*
O=C(Nc1nnc([C@H]2C[C@H](O)[C@@H](CO)O2)s1)NC1CCCCC1	14%	9%	18%	-13	7%
O=C(Cc1cccs1)N(c1ccc(Br)cc1)C1C=CS(=O)(=O)C1 (stereo unspecified)	16µM*	14%	13%	15	?
CN(CC(=O)NCCc1ccccc1)Cc1ccco1	-3%	1%	0%	-3	-27%
CC(=O)Nc1ccc(NS(=O)(=O)c2c(C(=O)N3CCC(C)CC3)c(C)n(C)c2C)cc1	-5%	.	.	.	-9%
COc1ccc(NC(=O)O[C@@H](C)[C@@H]2CN3CCc4c([nH]c5ccc(-c6ccc(OC)cc6)cc45)[C@@H]3C[C@@H]2N(C)C(=O)Nc2ccc(OC)cc2)cc1	?	-23%	-23%	-6	13µM*
O=C(N[C@@H]1CC[C@@H](CCNC(=O)C2CCOCC2)O[C@@H]1CO)c1ccncc1	-1%	15%	12%	21	16%
O=C(CC(=O)c1cccs1)c1ccncc1	21µM*	-2%	0%	-10	29µM*
Cc1cccc(OCc2n(CC(=O)OC3CC(C)CCC3C(C)C)c3ccccc3[n+]2C)c1 (stereo unspecified)	5.2µM*	8.2µM*	18µM*	-98*	5.8µM*
CCOC(=O)C1CCN(C(=O)CSc2c3c(nc4ccccc24)CCC3)CC1	?	-14%	-12%	-130*	?
CCOc1ccccc1C(=O)N1c2ccccc2Sc2ccccc21	10µM*	?	?	-8	13µM*
CCN1C[C@@H]2[C@@H]3C(=O)N(Cc4ccccc4)C(=O)[C@@H]3[C@](Cc3ccccc3)(C1=O)N2C(=O)c1ccc(C)cc1	-4%	10%	10%	-18	-21%
CCN(CC)CCN(C(=O)c1ccc(S(=O)(=O)N2CCCCC2)cc1)c1nc2cc3c(cc2s1)OCO3	?	-3%	-18%	-10	?
